Consider 99 compounds from PubChem BioAssay AID504332 (National Center for Advancing Translational Sciences (NCATS), 2011).

Values joined by “and” are separate entries in the source; they are usually repeats but may differ in a detail not shown here. Equal entries are not always repeated. In all, about 350,000 compounds went through this assay and about 31,000 (8.9%) were called active. Another 15% or so got no clear call; they are omitted. Shown is part of a subset that was picked to be rich in actives. A call without a number means that no potency is given here. More than one record can exist for a structure, and the calls need not agree. Values without a mark were called inactive. Calls follow the shape of the dose curve; as a rule, active = well fitted inhibition curve with a large enough effect; inconclusive = small, poorly fitted or top-dose-only effect; inactive = no such curve, though single readings can be large or run the other way.
Potency is read from the fitted curve at half-maximal effect.

Chain of Histone-lysine N-methyltransferase EHMT2 (Homo sapiens) (Q96KQ7 913-1193 limits assumed): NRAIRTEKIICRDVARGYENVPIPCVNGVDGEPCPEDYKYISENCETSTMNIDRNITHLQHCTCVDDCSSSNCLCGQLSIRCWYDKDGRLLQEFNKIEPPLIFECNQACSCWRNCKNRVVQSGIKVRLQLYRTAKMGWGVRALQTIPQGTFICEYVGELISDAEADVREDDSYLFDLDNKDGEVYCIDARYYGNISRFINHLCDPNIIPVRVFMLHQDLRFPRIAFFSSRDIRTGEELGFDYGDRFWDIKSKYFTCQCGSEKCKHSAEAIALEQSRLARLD

This test has as its target Histone-lysine N-methyltransferase EHMT2 (Homo sapiens) (UniProt Q96KQ7). Nature of the test: qHTS Assay for Inhibitors of Histone Lysine Methyltransferase G9a. Also: nearly all actives have a fitted effect of over 75% in size. The note with it: G9a H3K9 monomethylation, AlphaScreen, 2 h; series mostly up to 59 µM. In a few lines:
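Chemiluminescent proximity detection of H3K9 monomethylation, read after 10 min bead incubation in the dark. Reaction: 20 nM G9a, 500 nM biotin-H3K9 peptide, 20 uM SAM cofactor, 2 h, room temperature, following 15 min enzyme-compound preincubation.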
For orientation: Quantitative high-throughput screening tests each substance at several concentrations.
Turning to `COc1ccccc1OCCNCC(O)COc1cccc2[nH]c3ccccc3c12` (stereo unspecified), the Potency result is “inactive”. Regarding `CCN(CC)CCCC(C)Nc1ccnc2cc(Cl)ccc12` (stereo unspecified), the Potency was 25.1 µM (active); the activity, negative = inhibition was -36.5% [at 2.33 µM] and 28.9% [at 12.7 µM].

For `CCOc1cccc(NC(=O)c2ccc(F)c(S(=O)(=O)N(CC)c3cccc(C)c3)c2)c1`, the Potency result was “inactive”.

With `O=C(Nc1ccccc1Cl)N1CCC(CN2CCCC2)CC1`, the Potency entry is “inactive”.

As for `CCOC(=O)c1ccc(NC2=CC(c3ccc(OCC)cc3)N(c3ccc(C(=O)OCC)cc3)C2=O)cc1` (stereo unspecified), the Potency entry is “inactive”. Turning to `COc1cc(OC)c(NC(=O)Cc2ccc(-n3c(C)nc4cccnc43)cc2)cc1Cl`, the Potency result is “inactive”. In the case of `CC(C)CC(NS(=O)(=O)c1ccc2c(c1)oc(=O)n2C)C(=O)NCc1ccccc1Cl` (stereo unspecified), the Potency result is “inactive”. In the case of `Cn1c(SCC(=O)N2CCCc3ccccc32)ncc(C(=O)Nc2ccc(F)cc2)c1=O`, the Potency entry was “inactive”. With `COC(=O)c1ccc(NC(=S)Nc2cccc(C)n2)cc1`, the activity, negative = inhibition was -9.29% [at 12.7 µM]. Regarding `COCCn1c(C)cc(C(=O)COC(=O)/C=C/c2cccc(OC)c2)c1C`, the Potency is 44.7 µM (active).

With `NC(=O)C1CCN(C(=O)c2ccc3c(=O)n(Cc4cccc(Br)c4)c(=S)[nH]c3c2)CC1`, the Potency is 39.8 µM (active). Same read-out and setting: the result for `Cc1ccc(N(CC(=O)NCC(C)c2ccccc2)S(=O)(=O)N(C)C)cc1` (stereo unspecified) reads “inactive”.

For `COc1ccccc1NC(=O)C1CCCN1S(=O)(=O)c1ccc(Cl)cc1` (stereo unspecified), the activity, negative = inhibition was 34.2% [at 102 µM]. For the compound `CC(C)(C)c1nc(NCC2CCCO2)c2nnn(Cc3ccccc3)c2n1` (stereo unspecified), the Potency entry was “inactive”. Same read-out and setting: for `C=CCn1c(SCc2cccc(F)c2)nc2cc(C(=O)N3CCC(C(N)=O)CC3)ccc2c1=O` the value was “inactive”. Turning to `CCOc1cc(C(=O)Nc2nnc3n2CCS3)cc(OCC)c1OCC`, the Potency entry is “inactive”.

`CCCc1nc2c(C)cc(-c3nc4ccccc4n3C)cc2n1Cc1ccc(-c2ccccc2C(=O)O)cc1`: the Potency was 4.47 µM (active) and the activity, negative = inhibition is -43.4% [at 2.33 µM]. With `CCC(C)CCN1CCN=C1N(C)C` (stereo unspecified), the activity, negative = inhibition was 2.04% [at 2.33 µM]. Same read-out and setting: for `c1ccc(-n2nnnc2N2CCOCC2)cc1` the value was -32.7% [at 102 µM]. On to `Cc1ccc(-c2nc3ccccn3c2Nc2c(C)cccc2C)o1`, for which the Potency was 12.6 µM (active). As to `Cc1ccc(Cn2c(CCCNC(=O)C3CCCCC3)nc3ccccc32)cc1`, the Potency result is “inactive”. Same read-out and setting: the result for `CCS(=O)(=O)Nc1ccc(C(=O)NCCSc2ccccc2)cc1` reads 79.4 µM (active); that for `O=C(NCC(c1ccco1)S(=O)(=O)c1cccs1)c1ccc(F)cc1` (stereo unspecified), “inactive”. As to `CCCN(CCC)S(=O)(=O)c1ccc(C(=O)Nc2sc3c(c2C(=O)OC)CCN(CC)C3)cc1`, the Potency result was “inactive”. Take `Cn1c(C(=O)NCCCN2CCN(c3cccc(Cl)c3)CC2)cc2c(=O)n(C)c3ccccc3c21`: the Potency is 7.94 µM (active). For `CCCS(=O)(=O)Nc1cccc(-c2cn3ccsc3n2)c1`, the Potency result is “inactive”. The same measure, in the same setting: for `Cc1ccc(S(=O)(=O)c2ccc(Oc3ccccc3)cc2)cc1` the value was “inactive”; for `COc1ccc(-c2nn3c(-c4ccc(OC)cc4)nnc3c3ccccc23)cc1`, “inactive”. Consider `Cc1cccc(-c2nc(SCC(=O)Nc3cc(C)on3)c3c(=O)n(C)c(=O)n(C)c3n2)c1`, for which the Potency result was “inactive”. With `O=C(c1cccc2ccccc12)N1CCN(c2ccccc2F)CC1`, the Potency is 2.82 µM (active).

With `COc1cccc(NC(=O)CN(C)C(=O)Cc2ccc(Cl)cc2Cl)c1`, the Potency entry was “inactive”. On the same count and under the same terms, the result for `O=C(CNCc1cccs1)Nc1cc(S(=O)(=O)N2CCCC2)ccc1Cl` reads “inactive”. Same read-out and setting: the result for `Cc1cc(OCC(=O)N2CCN(c3ncccn3)CC2)ccc1Cl` reads “inactive”.

With `COc1ccc(CNC(=O)c2cc3c(=O)[nH]c4ccccc4c3s2)cc1`, the Potency result was “inactive”.

As to `CCS(=O)(=O)N1CCC(n2c(C)nc3cccnc32)CC1`, the Potency entry was “inactive”. On the same count and under the same terms, the result for `COc1ccc(CNC(=O)c2ccc3c(c2)nc2n3CCOC2)c(OC)c1` reads “inactive”. On the same count and under the same terms, for `Cc1cc(S(=O)(=O)N2CCOCC2)ccc1OCC(=O)Nc1cccc(C(F)(F)F)c1` the value was “inactive”. Same read-out and setting: for `O=C1CSC(=S)N1/N=C/c1ccc(O)c([N+](=O)[O-])c1` the value was 14.1 µM (active); for `COc1ccc(Cn2c(=O)n(-c3ccccc3C)c(=O)c3c4c(sc32)CN(C(C)=O)CC4)cc1`, “inactive”; for `O=C(Nc1cccc(O)c1)c1ccc(C(=O)c2ccccc2)o1`, “inactive”.

Turning to `O=C(NNC(=S)NCCCN1CCOCC1)c1ccncc1`, the Potency is 20 µM (active).

`O=C(c1cccc(Cl)c1)N1CCN(Cc2ccccc2)CC1`: the activity, negative = inhibition was 10% [at 102 µM].

For the compound `O=C(CCCn1c(SCC(=O)c2ccc(F)cc2)nc2ccccc2c1=O)NCc1ccco1`, the Potency result is “inactive”. Still for that read-out and setting: the result for `CCN(CCCNC(=O)c1ccc(Sc2ccc(C)cc2)c(NC(C)=O)c1)c1cccc(C)c1` reads 12.6 µM (active); that for `CCOC(=O)Cn1c(=O)n(C2CCCCC2)c2nc(-c3cccc(OC)c3)nc(C(N)=O)c21`, “inactive”.

Consider `CC(=O)c1cccc(NC(=S)N2CCCC2)c1`, for which the Potency entry is “inactive”. On the same count and under the same terms, the result for `Cc1ccc(C)c2sc(NC(=O)c3ccc(S(=O)(=O)N4CCCC4)cc3)nc12` reads “inactive”; that for `CCOc1ccc(NS(=O)(=O)c2ccc(C(=O)NCC(c3ccccc3OC)N3CCCC3)cc2)cc1` (stereo unspecified), 1.26 µM (active).

`O=C1CCC(C(=O)N2CCN(c3ccccc3Cl)CC2)CN1CC1CCCCC1` (stereo unspecified): the Potency result is “inactive”. Same read-out and setting: the result for `COc1ccc(OC)c(NC(=O)CN2CCCN(Cc3cc(C)ccc3C)S2(=O)=O)c1` reads “inactive”; that for `CSc1ccc(/C=N/N2CCN(Cc3ccccc3Cl)CC2)cc1`, 14.1 µM (active); that for `Cc1ccc(Nc2c(-c3ccc(C)s3)nc3ccccn23)cc1`, “inactive”. As for `CCOC(=O)C1CCN(Cc2ccc(-c3ccccc3)cc2)CC1`, the Potency is 28.2 µM (active). Take `COc1ccc(Cl)cc1C(=O)NNC(=S)NC1CCCC1`: the Potency result was “inactive”. For the compound `CCC(=O)N1c2ccccc2CC1C(=O)N1CCN(c2ccccc2F)CC1` (stereo unspecified), the activity, negative = inhibition was 0.329% [at 12.7 µM]. Turning to `Cc1ccsc1CN(C(=O)c1oc2ccc(Br)cc2c1C)C1CCS(=O)(=O)C1` (stereo unspecified), the Potency entry is “inactive”. On the same count and under the same terms, the result for `CCOC(=O)c1cccc(NC(=O)C(Cc2ccccc2)NS(=O)(=O)c2cccc3nsnc23)c1` (stereo unspecified) reads “inactive”. With `COc1ccc(CNC(=O)CCc2c(C)nn(-c3ccc(N4CCCC4)nn3)c2C)cc1`, the Potency entry is “inactive”.

As for `Cc1cccc(C)c1NC(=O)CN(C)C(=O)CCC(=O)c1ccccc1`, the activity, negative = inhibition is 11.7% [at 2.33 µM]. Still for that read-out and setting: for `CN(CCO)S(=O)(=O)c1ccc2c(c1)C(=O)c1cc(S(=O)(=O)N(C)CCO)ccc1-2` the value was 6.15% [at 0.501 µM]. For the compound `Cc1ccc(CN2C(=O)SC(Nc3ccccc3)C2=O)cc1` (stereo unspecified), the Potency result was “inactive”. For `CCOC(=O)c1sc(NC(=O)/C=C/c2ccc(C(C)C)cc2)c(C(=O)OCC)c1C`, the Potency result was “inactive”. The same measure, in the same setting: the result for `Cc1ccc(-c2nnc(Nc3cccc(Br)c3)c3ccccc23)cc1S(=O)(=O)NCC1CCCO1` (stereo unspecified) reads “inactive”. As for `NC(=O)c1ccc(Nc2ccc3nonc3c2[N+](=O)[O-])cc1`, the Potency is 56.2 µM (active). Take `COc1ccc(C2CC(c3ccc(C)cc3)Nc3nc(N)nn32)cc1` (stereo unspecified): the Potency result is “inactive”. In the case of `COc1cc(OC)c(NC(=O)c2cnc(N3CCCC3)nc2C)cc1Cl`, the activity, negative = inhibition is -4.36% [at 12.7 µM]. Turning to `CCNC(=O)CC1C(=O)N(c2ccc(F)cc2)C(=O)N1Cc1ccc(C)cc1` (stereo unspecified), the Potency entry is “inactive”. Still for that read-out and setting: the result for `NC(=O)Cc1ccc2c(c1)[nH]c1ccccc12` reads “inactive”. As for `CCC1CCCCN1C(=O)Cn1c(=O)n(CCCCCC(=O)NCc2ccccc2)c(=O)c2sccc21` (stereo unspecified), the Potency entry is “inactive”. `COCCNC(=O)C1CCN(S(=O)(=O)c2ccc3c(c2)OCCO3)CC1`: the activity, negative = inhibition was 2.44% [at 0.501 µM]. As to `CC(=O)N1CCCc2ccc(NS(=O)(=O)c3ccc(F)cc3F)cc21`, the activity, negative = inhibition was -4.23% [at 12.7 µM].

On to `CC(C(=O)N(C)CC(=O)Nc1ccccc1C(F)(F)F)N1C(=O)c2ccccc2C1=O` (stereo unspecified), for which the activity, negative = inhibition was 8.77% [at 12.7 µM].

With `COc1ccccc1-c1cnn2c(N3CCOCC3)cc(C)nc12`, the Potency result was “inactive”.

Take `O=C(Cc1ccc([N+](=O)[O-])cc1)Nc1ccc(C(=O)N2CCOCC2)cc1`: the Potency result was “inactive”. On the same count and under the same terms, the result for `c1ccc(-n2nc3ccccc3n2)cc1` reads “inactive”; that for `CCCn1nc(NC(=O)C(C)C)c2cc3cc(OC)ccc3nc21`, “inactive”; that for `COc1ccc(CNC(=O)c2cc3c(s2)-c2ccccc2OC3)cc1`, “inactive”. Regarding `O=C(c1cccnc1NCc1ccccc1)N1CCOCC1`, the Potency entry is “inactive”.

For `COCCN(CCOC)c1nc(N)c2c(N)nc3c(c2c1C#N)CC(=O)N3Cc1ccc(Cl)cc1`, the Potency is 17.8 µM (active). `COc1ccc(CNc2ccc3c(c2)CCC3)cc1OC`: the Potency is 39.8 µM (active). Regarding `CCNC(=O)N1CCN(S(=O)(=O)c2ccc3c(c2)OCCCO3)CC1`, the activity, negative = inhibition was -26.7% [at 2.33 µM].

As for `CCOC(=O)N1CCN(C(=O)CSc2nc(=O)n3cccc(C)c3n2)CC1`, the Potency result was “inactive”. Turning to `O=c1cc(CCl)nc2scc(-c3ccccc3)n12`, the Potency is 50.1 µM (active). Still for that read-out and setting: for `COc1ccc2c(c1)Cc1sc(NC(=O)c3ccccc3Br)nc1-2` the value was 25.1 µM (active). `CCCCNC(=O)c1cc(-c2ccc(Cl)c(Cl)c2)on1`: the Potency entry was “inactive”. For `OC(C#CCN1CCOCC1)(c1ccccc1)C1CCCCC1` (stereo unspecified), the Potency result was “inactive”. For the compound `COC(=O)c1ccc(OC)c(Cn2c(=O)n(Cc3ccccc3)c(=O)c3c2c2cc(OC)ccc2n3C)c1`, the Potency entry was “inactive”. On the same count and under the same terms, for `O=C(C1CCCN(S(=O)(=O)c2ccc([N+](=O)[O-])cc2)C1)N1CCCCC1` (stereo unspecified) the value was “inactive”. `O=[N+]([O-])c1cccc(/C=N/Nc2ncc(Br)cn2)c1`: the activity, negative = inhibition is 18% [at 0.501 µM].

For the compound `Brc1ccc(C2CC(c3ccccc3)=Nc3ccccc3N2)cc1` (stereo unspecified), the Potency was 39.8 µM (active). The same measure, in the same setting: for `O=C(CCc1nc(CN2CCN(S(=O)(=O)c3ccc(Cl)cc3)CC2)no1)N1CCCCC1` the value was “inactive”. The same measure, in the same setting: the result for `Nc1nnnn1/N=C/c1cc([N+](=O)[O-])ccc1O` reads “inactive”; that for `CC1=Nc2cc(C(=O)N3CCC(C)CC3)ccc2Sc2ccc(Cl)cc21`, “inactive”; that for `CC1Cc2cc(/C(O)=C3\C(=O)C(=O)N(CCN4CCOCC4)C3c3ccccc3F)ccc2O1` (stereo unspecified), “inactive”. Regarding `O=C(CSc1ccc(-c2ccccn2)nn1)Nc1ccccc1`, the activity, negative = inhibition is -8.09% [at 102 µM]. For `O=C(O)CCC(=O)NCc1ccc(C(=O)O)cc1`, the activity, negative = inhibition was -34% [at 102 µM]. `CC1CCCN(c2cc3c(cc2F)c(=O)c(S(=O)(=O)c2cccc(Cl)c2)cn3Cc2ccccc2)C1` (stereo unspecified): the Potency result was “inactive”.

For `CC1CCN(C(=S)c2cccc([N+](=O)[O-])c2)CC1`, the Potency was 35.5 µM (active). For the compound `C=CCNC(=O)CSc1nc2sc(C)c(C)c2c(=O)[nH]1`, the Potency result is “inactive”.
